Shown are actives, neighbours in structure and some others; about 2.8% of the full set was active somewhere.
D3 ag – D3 dopamine receptor (human) agonism; P35462; D3R DiscoveRx beta-arrestin cells, luminescence, 90 min; max activation, %; 0.58% of 410,000 active; AID 652048; in the data active means max activation above about 30%; further: 0% is about no effect
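Agonist mode: compounds and dopamine controls were applied to plated cells for 90 min at 37 degrees C after an overnight attachment at 1500 cells/well. Luminescent read-out followed 30 - 60 minutes at room temperature with DiscoveRx detection reagent.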
MBNL1-CUG inh – MBNL1-poly(CUG) RNA binding inhibition; TR-FRET MBNL1-His/biotin-(CUG)12 binding, 665/545 ratio; AID 2675; Q9NR56; Potency, µM (series often up to 57.5 µM), without a hit: top-dose activity change, negative = inhibition, actives largely listed as inhibitors; 0.036% of 280,000 active; active means well fitted inhibition curve with a large enough effect in the signal ratio, with a control signal flat, not every such curve was filed as active; inconclusive means small, poorly fitted or top-dose-only effect, or effect the other way, or a change in a side signal; inactive means no such curve, though single readings can be large or run the other way; the % refers to the signal ratio; further: potency means the concentration at half of the fitted maximal effect; on the % scale 0 is the no-effect control and ±100 the full control effect
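TR-FRET between His-tagged MBNL1 and biotin-(CUG)12 RNA, detected with Tb anti-His antibody (0.055 ng/ul) and streptavidin-XL665 (5 nM), 60 min at room temperature. Compounds titrated 92 nM to 58 uM; 665/545 nm ratio normalized to buffer and complex controls.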
PTHR1 ag – PTHR1 (human) receptor agonism. 0.075% of 410,000 active. Potency, µM (titrated, usually from 115 µM), for the others: at the highest dose activation, usual class: activators. HEK293 GP2 PTHR1 cells, GloSensor cAMP luminescence, 1 h. Q03431; further: potency means the concentration at half of the fitted maximal effect; nearly all actives have a fitted effect of over 55% in size
Target sequence (Q03431 whole entry, looked up): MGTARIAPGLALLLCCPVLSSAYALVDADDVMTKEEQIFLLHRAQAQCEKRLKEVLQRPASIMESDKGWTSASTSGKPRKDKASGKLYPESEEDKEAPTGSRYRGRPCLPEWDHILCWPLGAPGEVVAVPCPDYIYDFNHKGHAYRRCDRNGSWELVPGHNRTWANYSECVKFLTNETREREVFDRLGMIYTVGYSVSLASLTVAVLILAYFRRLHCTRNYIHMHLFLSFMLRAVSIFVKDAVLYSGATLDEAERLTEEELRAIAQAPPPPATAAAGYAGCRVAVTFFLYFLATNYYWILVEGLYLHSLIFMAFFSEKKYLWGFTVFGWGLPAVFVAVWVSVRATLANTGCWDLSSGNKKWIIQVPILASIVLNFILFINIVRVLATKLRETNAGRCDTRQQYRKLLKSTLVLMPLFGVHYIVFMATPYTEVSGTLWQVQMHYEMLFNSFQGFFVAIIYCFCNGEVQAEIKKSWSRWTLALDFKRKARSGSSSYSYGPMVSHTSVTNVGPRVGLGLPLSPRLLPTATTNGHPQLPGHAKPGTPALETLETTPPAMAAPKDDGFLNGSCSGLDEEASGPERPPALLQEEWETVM
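HEK-293-derived GP2 cells expressing PTHR1 and a GloSensor cAMP reporter, 3,000/well, plated overnight, given luciferin plus IBMX (each 0.5 mM as added) for 1 h at 37 °C, then compound for 1 h at 37 °C. Luminescence was read after 15 min at room temperature.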
a7 integrin act – activators of alpha7 integrin expression for muscular dystrophy | 0.064% of 350,000 active | alpha7betagal myoblasts, beta-gal FDG fluorescence, 48 h | AID 624291 | Potency, µM (titrated, usually from 38.3 µM), without a hit: at the top dose activation, most hits filed as activators;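 further: potency means the concentration at half of the fitted maximal effect; 100% = response of the positive control SU9516; nearly all actives have a fitted effect of over 60% in size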
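Alpha7betagal+/- myoblasts (passage 13) were plated 16-24 hr, then exposed to compounds (1:260 dilution of DMSO stock) for 48 hours at 37C. After MPER lysis, β-galactosidase reporter activity was read as FDG fluorescence (ex 480/em 540) after 30 minutes.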
DRD3 antagonist – blocks the human D3 dopamine receptor | D3R cells, DiscoveRx beta-arrestin luminescence, antagonist mode; active compounds read low | AID 652054 | max response, negative = inhibition, % | 2.5% of 360,000 active; in the data active means max response below about -50%; inconclusive means no clear call, values can overlap the other calls; further: on the % scale 0 is the no-effect control and ±100 the full control effect
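Cells expressing the human receptor were seeded at 1500 cells/well, incubated overnight at 37 degrees C in 5% CO2, then exposed to library compounds with dopamine controls for 90 minutes at 37 degrees C before luminescent detection.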
CBFb-RUNX1 inh – blocks binding between human CBF-beta and RUNX1; 230,000 tested, under 10 active; AlphaScreen CBFb-His/RUNX1-biotin binding, biochemical; Potency, µM (titrated, usually from 59.8 µM), without a hit: top-dose activity, negative = inhibition, actives largely listed as inhibitors; Q01196+Q13951; further: % of control where 0% means no effect
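Compounds were screened at multiple concentrations against a preformed CBF-beta(His)/RUNX1(biotin) complex (30 nM of each) for 15 min at room temperature, followed by 90 min with nickel and streptavidin beads and AlphaScreen reading.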
Numbers without * were called inactive; i = inactive; u = inconclusive; x = no result shown; [ ] = another dose, or the depositor's remark. Unless noted, the call rests on the fitted dose curve; in most records, active means well fitted curve in the direction sought with a large enough effect; inconclusive means small, poorly fitted or top-dose-only effect, or another doubt; inactive means no such curve, though single readings can be large; an effect the other way counts as inactive or inconclusive.

SMILES	D3 ag	MBNL1-CUG inh	PTHR1 ag	a7 integrin act	DRD3 antagonist	CBFb-RUNX1 inh
CCn1c(=O)c(C(=O)NCCc2ccccc2)c(O)c2ccccc21	17.2	0.4%	-4.6%[57.5 µM]	8.1%	0.2	26.9%
Cc1cc(Cl)cc(C)c1OCCCCN1CCOCC1	-15.7	u	i	9.9%[7.66 µM]	-57.5*	4.1%
CC(=O)Nc1cccc(NC(=O)c2ccc(COc3ccccc3)cc2)c1	10.9	6.7%	-3.2%	-20.2%	-6.4	x
O=C(c1cccc(S(=O)(=O)N2CCOCC2)c1)N1CCN(C/C=C/c2ccccc2)CC1	30.7*	x	i	-20.5%	-0.3	x
Cc1cc(C)n2nc(N)nc2n1	7.5	x	-24.5%	5.6%	-16.3	x
Cc1cc(N2C(=O)CC(N3CCN(c4ccc(C(=O)c5cccs5)cc4)CC3)C2=O)no1 (stereo not drawn)	3.4	12.2%	-2.7%	-8.7%	-52.1*	10.2%
COc1ccccc1-c1csc(C(NC(C)=O)c2ccc(F)c(F)c2)n1 (stereo not drawn)	5.7	x	i	x	9.8	x
O=c1cc(-c2ccccc2Cl)oc2c(NS(=O)(=O)c3cc(Cl)cc(Cl)c3O)ccc(O)c12	36.0*	u	-48.3%	-11.9%	26.4	u
Cc1ccc(C(=O)Nc2ncccc2C)cc1S(=O)(=O)N1CCCCC1	3.3	x	-28.7%	26.8%	8.7	x
COc1ccc(C(=O)COC(=O)c2cccc(-n3cnnn3)c2)c(OC)c1	36.4*	x	-18.3%	7.7%	8.9	x
CC(CN1CCC(O)CC1)c1ccccc1 (stereo not drawn)	-8.8	-0.9%	i	-0.8%	-26.3	x
Cc1cc(N2C(=O)C3C4CCC(C4)C3C2=O)no1 (stereo not drawn)	-9.7	5.8%	-18.5%	u	-12.4	4.9%
Clc1ccc(OCCN2CCCCC2)c(Cl)c1	-31.6	-11.8%	-4.6%[57.5 µM]	-12.6%	-176.0*	-1.0%
CCOc1ccc(N2CC(C(=O)Nc3nnc(Cc4ccccc4)s3)CC2=O)cc1 (stereo not drawn)	3.4	1.6%	i	20.2%	13.2	x
N#CCCCCn1c(-c2cncs2)nc2ccccc21	-2.5	-2.1%	1.8%[57.5 µM]	-13.5%	-56.2*	1.0%
O=C(CSc1nnc(-c2cccs2)n1-c1ccccc1)N1CCCc2ccccc21	-2.1	9.5%	-10.8%[57.5 µM]	24.1%	-20.9	-3.0%
CCc1ccc(NC(=O)Cn2nnc(-c3ccccc3N)n2)cc1	80.3*	x	i	x	x	x
O=C(NC(c1ccccc1)c1cnccn1)C1CCN(CCOc2ccc(Cl)cc2Cl)CC1 (stereo not drawn)	-13.0	x	-26.2%	x	-84.1*	x
N#Cc1c(Nc2ccccc2Cl)s[nH]c1=O	-3.4	-7.9%	-12.3%	-52.0%	-64.7*	9.8%
COc1cccc(CNC(=O)c2sc3ncccc3c2-n2c(C)ccc2C)c1OC	-6.8	x	-49.7%	x	x	x
CC1=CC(=O)C=CC1=Nc1ccc(N(C)C)cc1	-10.6	x	i	x	-50.7*	x
CSc1ncccc1C(=O)NC1CCN(Cc2ccccc2)CC1	-11.8	-9.9%	-29.1%	4.2%	-60.0*	x
c1ccc(SCCN2CCc3ccccc3C2)cc1	-1.0	3.5%	-53.8%	-10.6%	-91.0*	-6.3%
O=C1CCN(CCc2ccccc2)CCN1[C@H](COc1ccccc1)c1ccccc1	-31.8	5.4%	-44.0%	-14.1%	-3.0	x
C/C=C/c1ccc(OCCCNC)c(OC)c1	-4.0	2.6%	i	-43.2%	-19.1	5.0%
SMILES	D3 ag	MBNL1-CUG inh	PTHR1 ag	a7 integrin act	DRD3 antagonist	CBFb-RUNX1 inh
CCOCc1cc(CN2CCN(c3ccccc3OC)CC2)c(O)c2ncccc12	-20.1	x	i	x	x	x
O=C(Nc1ccccc1N1CCCC1)c1ccc([N+](=O)[O-])o1	-3.6	u	i	-55.0%	-13.6	x
O=C(NC(c1ccccc1)c1ccccc1)c1ccc(=O)[nH]n1	1.0	0.5%	-5.7%	-23.3%	5.2	6.0%
CC1CCN(S(=O)(=O)c2ccc(Oc3ccc([N+](=O)[O-])cc3)cc2)CC1	-19.0	23.9%	-19.8%	-46.2%	-81.1*	-19.2%
CCCCN1CCC(COC(=O)c2cc(Cl)c(N)c3c2OCCO3)CC1	-97.6	x	i	x	-107.6*	-12.8%
O=C1CCN(CCc2ccccc2)CCN1C(CSc1ccc(Br)cc1)c1ccccc1 (stereo not drawn)	x	x	x	x	x	-0.5%
O=C(COC(=O)/C=C/C(=O)OCC(=O)NC12CC3CC(CC(C3)C1)C2)NC12CC3CC(CC(C3)C1)C2	-22.3	-12.7%	-5.7%	-67.2%	-58.7*	0.2%
CN(c1ccccc1)S(=O)(=O)c1ccc2ccccc2c1	-4.1	-2.3%	i	-5.9%	7.8	x
CN1CCN(c2oc(-c3ccccc3)nc2S(=O)(=O)c2ccc(Br)cc2)CC1	-35.8	-5.1%	i	-19.2%	-67.1*	x
CC#CCN1c2ccccc2[C@]23C[C@@H](C(=O)OC)N(C(=O)NC4CCCCC4)C2=NC(C(=O)OC)=C(C(=O)OC)[C@H]13	-10.5	x	i	22.0%	-26.6	x
Cc1ccc2oc3c(c(=O)c2c1)C(c1cccc(Br)c1)N(Cc1ccco1)C3=O (stereo not drawn)	4.3	9.4%	i	25.3%	-56.0*	-0.5%
CN(Cc1ccccc1)C(=O)Nc1c(Cl)cccc1Cl	-7.3	x	u	x	-50.6*	x
c1ccc(CN2CCN(c3nc4ccccc4n4cnnc34)CC2)cc1	-23.3	6.6%	-4.9%	4.5%	-134.9*	-5.0%
COc1ccccc1CNC(=O)CCCN1C(=O)CSc2c1c(C)nn2-c1ccccc1	-5.9	x	-31.1%	x	x	x
CCOc1ccccc1C(=O)OC(C)C(=O)Nc1ccc(S(=O)(=O)N2CCCC2)cc1 (stereo not drawn)	-0.9	x	-1.1%	16.5%	7.7	x
COc1ccc(/C=C/C(=O)Nc2nc(-c3cccs3)ns2)cc1OC	36.2*	x	-17.7%	x	x	x
Cc1ccc(C2=CN(Cc3ccccc3)CCC2=O)cc1	-8.2	x	-39.5%	32.8%	-12.3	x
CCc1nnc2c3ccccc3nc(N3CCN(c4cc(Cl)ccc4C)CC3)n12	-4.5	x	i	x	x	x
COc1ccc(NC(=O)CO/N=C2\CCCc3nonc32)cc1	-0.4	-12.1%	i	16.5%	u	2.0%
CC(=O)C1=C(O)C(=O)N(c2ccc(S(N)(=O)=O)cc2)C1c1ccc([N+](=O)[O-])cc1 (stereo not drawn)	-11.7	u	-7.0%[57.5 µM]	0.2%	-81.5*	2.3%
